# In all, about 48,000 compounds went through this assay and about 120 (0.25%) were called active. Another 4% or so got no clear call; they are omitted. For the sample, actives were picked, then their nearest neighbours and some compounds at random. Unmarked numbers belong to inactive results. Calls follow the shape of the dose curve; as a rule, active = well fitted activation curve with a large enough effect; inconclusive = small, poorly fitted or top-dose-only effect, or another doubt; inactive = no such curve, though single readings can be large or run the other way.
# Experiment: Primary qHTS for Identification of Small Molecule Activators of Huntingtin-Antisense Promoter Activity; also: nearly all actives have a fitted effect of over 55% in size
# Settings: HEK293 HTT-AS promoter firefly luciferase reporter, 24 h; series mostly up to 57.5 µM; activity change, positive = activation: at the top concentration
# Description: Assay Provider: Russell L. Margolis M.D.
# Department Neurology, Johns Hopkins University School of Medicine, Baltimore, MD
# Huntington's Disease (HD) is a neurodegenerative disorder caused by a CAG repeat expansion in exon 1 of huntingtin (HTT). While there are currently no disease-modifying treatments for HD, recent efforts have focused on development of nucleotide-based therapeutics to lower HTT expression. As an alternative to siRNA or oligonucleotide methods, we hypothesized that suppression of HTT expression might be accomplished by small molecules that either (1) directly decrease HTT expression by suppressing HTT promoter activity or (2) indirectly decrease HTT expression by increasing the promoter activity of HTT-AS, the gene antisense to HTT that appears to inhibit expression of HTT.
# We developed and employed a high throughput screen for modifiers of HTT and HTT-AS promoter activity using luminescent reporter HEK293 cells; of the 52,041 compounds tested, we identified 898 replicable hits. We used a rigorous stepwise approach to assess compound toxicity and the capacity of the compounds to specifically lower huntingtin protein in 5 different cell lines, including HEK293 cells, HD lymphoblastoid cells, mouse primary neurons, HD iPSCs differentiated into cortical-like neurons, and HD hESCs. We found no compounds which were able to lower huntingtin without lowering cell viability in all assays, though the potential efficacy of a few compounds at non-toxic doses could not be excluded.
# SEQUENCE No. (1, 2, 3, etc.); […] (e.g., Cells, Incubation, Reagent, etc.); VALUE and DESCRIPTION.
# 1; Reagent; 4 uL; 2,500 Hek293 luciferase reporter cells per wells
# 3; Compound; 23 nL; Control inhibitor / compound library
# 5; Reagent; 2.5 uL; Firefly Luc reagent; Dual-Glo Luciferase Reporter Assay System (Promega)
# 6; Time; 10 min; room temperature incubation
# 7; Detection; Luminescence; FLuc
# NOTES (numbers refer to sequence above)
# 1; High-throughput screening, measuring luminescence from a Hek293 luciferase reporter, was performed in 1,536 well white-walled tissue-culture treated plates. 2,500 cells were plated in 4 µL of Opti-MEM per well using a Multidrop Combi Reagent Dispenser (ThermoFisher).
# 2; Assay plates were cultured for 24 hours.
# 3; Control inhibitor (PTC124; final concentration of 50 uM) and compound library (at final concentrations of 460 nM - 57.5 uM) were added to the assay plate using the Kalypsis Pintool Robotic System equipped with 1536 pinheads.
# 4; Cells were then incubated for 24 hours at 37 degrees C prior to luminescence measurements.
# 5; In all cases, luminescence was measured using the Dual-Glo Luciferase Reporter Assay System (Promega) following the manufacturer's instructions.
# 6; Room temperature incubation.
# 7; Luminescence signal was obtained using the PerkinElmer ViewLux plate reader. Results were normalized to vehicle control (0% activity) and zero RLU (-100% activity).
# Potency is read from the fitted curve at half-maximal effect.
Compound,"activity change, positive = activation",Potency
COc1ccc(CN2C(=O)C(NC(=O)c3cccc(C)c3)(C(F)(F)F)N=C2c2ccccc2)cc1 (stereo unspecified),-24%,–
CCCN(CCC)S(=O)(=O)c1ccc(C(=O)Nc2sc3c(c2C(=O)OC)CCN(CC)C3)cc1,-29.2%,–
Cn1c(=O)cc(OCC(=O)N2CCN(c3ccccc3)CC2)c2ccccc21,-3.9%,–
Cc1cc(Cl)ccc1NC(=O)Cc1ccc(NC(=O)N2CCCCc3ccccc32)cc1,-3.06%,–
Cc1ccc(C)c(Cn2c(C)c(CNCc3ccc(F)cc3)c(C(=O)O)c2C)c1,-17.8%,–
Cc1cc2c(cc1S(=O)(=O)CCC(=O)Nc1ccc(OC(F)(F)F)cc1)OCC(=O)N2,-17.4%,–
COc1cc(NC(=O)CN2CCN(S(=O)(=O)c3ccc(Br)cc3)CC2)cc(OC)c1,0%,–
Cc1ccc(C(=O)Nc2cc3c(cc2N2CCCC2)n(C)c(=O)c(=O)n3C)cc1,-7.49%,–
COc1cccc(-n2cc(C(=O)NCc3cccc(Cl)c3)c3ccccc3c2=O)c1,-25.7%,–
COc1ccccc1N1CCN(C2C(=O)c3ccccc3N2C(C)=O)CC1 (stereo unspecified),-15.5%,–
COc1ccc(Cl)cc1NC(=O)Cn1c(=O)c2ccccc2n2nncc12,-0.66%,–
COc1ccc(NC(=O)CCc2nnc3n(CC(C)C)c(=O)c4ccccc4n23)cc1OC,-1.01%,–
Cc1c(-c2nsc(NC(=O)c3cccc(Cl)c3)n2)nnn1-c1ccccc1C(F)(F)F,-85.6%,–
CCn1c(CN2CCC(C)CC2)nc2cc(NC(=O)c3ccccc3[N+](=O)[O-])ccc21,-14.8%,–
CC(C)CCNC(=O)CSc1nc2ccccc2nc1Cc1ccc(Cl)cc1,-6.39%,–
COc1cc(-c2nnn(CC(=O)NCc3ccccc3)n2)cc(OC)c1OC,-17.2%,–
CC1CCCN(S(=O)(=O)c2ccc3[nH]c(=O)cc(C(=O)NCCc4ccc(Cl)cc4)c3c2)C1 (stereo unspecified),-9.89%,–
COc1cc(OC)cc(C(=O)Nc2ccc3nc(Nc4cccc(C(F)(F)F)c4)cc(C)c3c2)c1,-45.6%,–
CCOC(=O)c1oc2ccc(S(=O)(=O)n3nc(-c4ccccc4OC)cc3N)cc2c1C,-34%,–
COc1ccc(CCNC(=O)c2ccc(-n3c(C)cc4c3CCCC4)cc2)cc1OC,9.05%,–
COc1ccc(-c2nc(CN3CCC(C(=O)NCc4ccccc4)CC3)c(C)o2)cc1OC,-3.36%,–
CCOc1ccc(CCNC(=O)c2csc3c2CCCCC3)cc1,-21.7%,–
COc1ccccc1NC(=O)C1=C(C)Nc2nc(SCC(=O)c3ccc(C)cc3)nn2C1c1ccccc1C (stereo unspecified),2.53%,–

Compound,"activity change, positive = activation",Potency
COc1ccc(C(=O)Nc2ccc(-n3nncc3-c3ccccc3)cc2)cc1OC,-6.93%,–
CCC(=O)N1c2ccccc2CC1C(=O)N1CCN(c2cccc(OC)c2)CC1 (stereo unspecified),-17.5%,–
CCOc1ccc(NC(=O)c2c(NC(=O)Cc3ccccc3)sc3c2CCCCC3)cc1,-10.1%,–
COc1ccc(-c2nc3c4ccccc4n(CC(=O)Nc4ccc(C(C)=O)cc4)c(=O)n3n2)cc1,0.837%,–
CCCC(=O)Nc1cc(C(=O)NCc2ccc(OC)cc2)ccc1S(=O)(=O)c1ccc(Cl)cc1,1.22%,–
COc1ccc(-c2cn3nc(N4CCC(C(=O)Nc5cccc(C)c5C)CC4)sc3n2)cc1,-3.6%,–
O=C(Nc1nc2ccc(F)cc2s1)c1nc(SCc2ccccc2F)ncc1Cl,0%,–
Cc1ccc(C)c(N2CCN(CCCNC(=O)Nc3ccc(Cl)cc3)CC2)c1,-32.1%,–
Cc1cccc(C)c1-n1ncc(C(=O)NCCCN2CCCCC2)c1C1CCN(C(=O)OC(C)(C)C)CC1,-21%,–
C=Cc1c(C)c2cc3nc(cc4[nH]c(cc5nc(cc1[nH]2)C(C)=C5CCC(=O)O)c(CCC(=O)OC)c4C)[C@@]1(C)C3=CC=C(C(=O)OC)[C@H]1C(=O)OC,-35.4%,–
COC(=O)c1cc(Cl)c(NC(C)=O)cc1OC,3.75%,–
COc1ccc(-c2nnc(SCC(=O)Nc3ccccc3C)o2)cc1OC,-4.55%,–
COc1ccc(CCNC(=O)Cn2c(=O)cc(C(F)(F)F)c3c(C)nn(C)c32)c(OC)c1,-7.62%,–
Cc1ccc2onc(CC(=O)N3CCN(c4ccc(Cl)cc4)CC3)c2c1,-13.9%,–
CC(C)CNc1ccnc(NCc2csc(-c3ccccc3)n2)n1,-89.5%,–
COc1ccc(Cl)cc1NC(=O)CSc1nc2ccccc2c2nc(-c3ccccc3)nn12,-1.33%,–
O=C(NC1CCCCC1)c1ccc(Cn2c(SCc3ccccc3)nc3cccnc32)cc1,-5.82%,–
COc1cccc(NC(=O)N(Cc2cn(C)c3ccccc23)C2CCCCCC2)c1,-30.5%,–
O=C(c1ccc(C(F)(F)F)cc1)N1CCC(c2nc(-c3ccc(S(=O)(=O)N4CCCC4)cc3)no2)CC1,-29.4%,–
COc1ccc(Cn2ccnc2SCC(=O)NCc2ccco2)cc1,1.47%,–
CCOC(=O)c1ccc(NC(=O)CC2C(=O)N(c3ccccc3)C(=O)N2Cc2cccs2)cc1 (stereo unspecified),-8.82%,–
COc1ccccc1N1CCN(C(CNC(=O)C(=O)NCc2ccc(C)cc2)c2cccnc2)CC1 (stereo unspecified),-57.5%,–
CCCOc1ccc(-c2cccc(NS(=O)(=O)c3ccccc3)c2)nn1,-27.3%,–

Compound,"activity change, positive = activation",Potency
CCOc1ccc(NC(=O)CC2C(=O)N(c3cccc(OC)c3)C(=O)N2C2CCCCC2)cc1 (stereo unspecified),-6.38%,–
O=C(Nc1cc(-c2nc3ccccc3o2)ccc1Cl)c1cc([N+](=O)[O-])ccc1N1CCOCC1,4.83%,–
NCC[C@H](O)C(=O)N[C@@H]1C[C@H](N)[C@@H](O[C@H]2O[C@H](CN)[C@@H](O)[C@H](O)[C@@H]2O)[C@H](O)[C@@H]1O[C@H]1O[C@H](CO)[C@@H](O)[C@H](N)[C@@H]1O,"-2.89% [at 0.74 µM, percent change from vehicle, -100% = no light]",–
Cc1ccc(-c2cnc(NCc3ccc(C(C)C)cc3)n2C)cc1,-15.5%,–
Cc1ccc(C)c(OCC(=O)Nc2sc3c(c2C#N)CCCC3)c1C,"-6.79% [at 11.5 µM, percent change from vehicle, -100% = no light]",–
Cc1nn(-c2ccc(F)cc2)c(-n2cccc2)c1C(=O)N1CCN(c2ccccc2)CC1,-22.6%,–
Cn1cc(S(=O)(=O)N2CCCCCC2)cc1C(=O)N1CCN(c2ccc(F)cc2)CC1,-20.1%,–
O=C(NC1CC(=O)N(c2ccc(F)cc2)C1)c1cccs1 (stereo unspecified),-7.05%,–
CCOC(=O)N1CCC(NC(=O)c2cnn(-c3cccc(C)c3)c2C2CCN(C(=O)OC(C)(C)C)CC2)CC1,7.44%,–
Cc1ccc(Cl)cc1N(C)C(=O)C1CCCN(c2ncnc3onc(-c4ccc(F)cc4)c23)C1 (stereo unspecified),-34%,–
CCn1cc(C(=O)N2CCN(c3cc(Cl)ccc3C)CC2)c(=O)c2cc(S(=O)(=O)N3CCCC3)ccc21,"10.5% [at 11.5 µM, percent change from vehicle, -100% = no light]",–
CCC(=O)N1CCc2cc(S(=O)(=O)NC(C(=O)NCCc3ccc(C)cc3)C(C)C)ccc21 (stereo unspecified),-1.83%,–
COc1ccc(CNC(=O)COCc2cc(-c3cccs3)on2)cc1OC,-12%,–
CC(Nc1ccc(-c2nc(-c3ccco3)no2)cc1[N+](=O)[O-])c1ccccc1 (stereo unspecified),18%,–
Cc1ccc(N2CC(NC(=O)Cc3cccs3)CC2=O)cc1 (stereo unspecified),-7.5%,–
CCOC(=O)c1cccc(NC(=O)c2cc(S(=O)(=O)N3CCCC(C)C3)cn2C)c1 (stereo unspecified),-36.2%,–
CCn1c(=O)c(=O)n(CC)c2cc(N3CCCCC3)c(NC(=O)c3ccc(Cl)cc3)cc21,-4.94%,–
Cc1ccccc1CCNC(=O)C1CCN(c2nc3ccccc3nc2C(F)(F)F)CC1,-6.9%,–
Cc1cccc(NC(=O)CSc2nc3c(oc4ccccc43)c(=O)n2-c2ccc(F)cc2)c1,-21.1%,–
CN(Cc1ccccc1)C(=O)CCS(=O)(=O)c1cc(Br)cc2c1N(C(=O)C1CC1)CC2,-15%,–
COc1cc(C(=O)Nc2ccc(OCc3cc(=O)n4ccc(C)cc4n3)cc2)cc(OC)c1OC,-0.483%,–
Cc1cc(Cl)ccc1OCC(=O)N(Cc1ccc(N(C)C)cc1)C1CCS(=O)(=O)C1 (stereo unspecified),-14.8%,–
CCCc1nn2c(=O)cc(COC(=O)c3ccc(NC(=O)COc4ccc(F)cc4)cc3)nc2s1,-14.4%,–

Compound,"activity change, positive = activation",Potency
Cc1ccc(-c2nnc(SCc3ccccc3C)o2)cc1,–,14.1 µM (active)
CCOc1cc(CNC(=O)c2sc3ncnc(N(C)C4CCCCC4)c3c2C)ccc1OC,-35.7%,–
COc1ccc(CCC(=O)NCCc2csc(-c3ccc(Cl)cc3)n2)cc1,-23.5%,–
Cc1ccc2nc(-c3ccc(C)c(NC(=O)Cc4ccccc4)c3)oc2c1,-72.1%,–
CSc1ccc(C2C(C(=O)Nc3ccccc3)=C(C)Nc3nc4ccccc4n32)cc1 (stereo unspecified),-8.48%,–
Cc1cc(C)cc(NC(=O)Cn2c(=O)c3ccccc3n3nncc23)c1,-1.71%,–
CC1CCN(c2nc3ccc(C(=O)N4CCN(c5ccccc5)CC4)cc3s2)CC1,-77.4%,–
CCCCC12CN3CC(C)(CN(C1)C3c1ccc(O)c(OC)c1)C2=O (stereo unspecified),0.462%,–
O=C(CSc1nccn1-c1ccc(F)cc1)Nc1cccc2ccccc12,-9.33%,–
CSc1ccc(NC(=O)Cn2nnnc2-c2ccccc2F)cc1,2.75%,–
Cc1ccccc1OCCSc1nc2ccc(NC(=O)c3ccco3)cc2s1,-25%,–
Cc1ccc(OCC(=O)OCc2cc(=O)n3nc(C4CC4)sc3n2)cc1C,-14.4%,–
Cc1ccc(NS(=O)(=O)c2ccc3c(c2)CC(=O)N3)cc1Cl,-22.4%,–
CCOc1ccc(Nc2oc(/C=C/c3ccc(F)cc3)nc2C#N)cc1,4.81%,–
O=C(CC(c1cccs1)N1Cc2ccccc2C1=O)Nc1ccc(F)cc1F (stereo unspecified),-27.2%,–
Cc1cccn2c(=O)c3cc(C(=O)NC(C)c4ccccc4)c(=N)n(CCCO)c3nc12 (stereo unspecified),13.5%,–
CCCN(C(=O)Cn1cc(S(=O)(=O)N2CCN(c3ccccc3F)CC2)c2ccccc2c1=O)c1cccc(C)c1,-11.8%,–
O=c1c(=O)n(Cc2c(F)cccc2Cl)ccn1Cc1ccccc1,-4.92%,–
COc1cccc(C(=O)Nc2ccc3oc(-c4ccc5ccccc5c4)nc3c2)c1,17.6%,–
Cc1cccc(N2CCN(c3ccc(C(=O)O)cc3NC(=O)c3ccccc3F)CC2C)c1 (stereo unspecified),-19.7%,–
CCOc1ccc(N(CC)S(=O)(=O)N2CCCC(C(=O)NCc3ccc(SC)cc3)C2)cc1 (stereo unspecified),-54.2%,–
O=C(NCC(c1ccc(Cl)cc1)N1CCOCC1)c1ccccc1F (stereo unspecified),-2.89%,–
